Results: the supplement of paper PMC10849652
The full data set covers some 7,900 targets. This sample favours those with a hit. About 0.6% of all pairs of compound and target were hits.

These targets were tested with CC[C@H](C)[C@@H](C(=O)N[C@@H]([C@@H](C)O)C(=O)N[C@@H](CC(C)C)C(=O)[C@]1(CO1)C)NC(=O)[C@H]([C@@H](C)CC)N(C)C(=O)C [epoxomicin] (assay: log2 fold change, soluble protein after heating vs DMSO (PISA); higher = thermal stabilisation; K562 cells, 10 uM, 30 min; active = over 0.2 and 3.5 SD of the protein, either way, in both replicates (recomputed)).
Method in brief: (§1)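 K562 cells at 2×10^6 cells/mL were treated with 10 μM compound for 30 min. Aliquots were heated for 3 min across 48°C-58°C, pooled, and extracted in PBS with 0.5% NP-40 at 4°C; soluble protein was the supernatant after 21,000xg for 90 min. Soluble protein was quantified by TMTpro 16plex LC-MS/MS with channel sums equalised, and reported as log2 fold change in thermal stability against DMSO controls, with values from duplicates.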

Sequence of UniProt Q14157 (Q14157 whole entry, looked up): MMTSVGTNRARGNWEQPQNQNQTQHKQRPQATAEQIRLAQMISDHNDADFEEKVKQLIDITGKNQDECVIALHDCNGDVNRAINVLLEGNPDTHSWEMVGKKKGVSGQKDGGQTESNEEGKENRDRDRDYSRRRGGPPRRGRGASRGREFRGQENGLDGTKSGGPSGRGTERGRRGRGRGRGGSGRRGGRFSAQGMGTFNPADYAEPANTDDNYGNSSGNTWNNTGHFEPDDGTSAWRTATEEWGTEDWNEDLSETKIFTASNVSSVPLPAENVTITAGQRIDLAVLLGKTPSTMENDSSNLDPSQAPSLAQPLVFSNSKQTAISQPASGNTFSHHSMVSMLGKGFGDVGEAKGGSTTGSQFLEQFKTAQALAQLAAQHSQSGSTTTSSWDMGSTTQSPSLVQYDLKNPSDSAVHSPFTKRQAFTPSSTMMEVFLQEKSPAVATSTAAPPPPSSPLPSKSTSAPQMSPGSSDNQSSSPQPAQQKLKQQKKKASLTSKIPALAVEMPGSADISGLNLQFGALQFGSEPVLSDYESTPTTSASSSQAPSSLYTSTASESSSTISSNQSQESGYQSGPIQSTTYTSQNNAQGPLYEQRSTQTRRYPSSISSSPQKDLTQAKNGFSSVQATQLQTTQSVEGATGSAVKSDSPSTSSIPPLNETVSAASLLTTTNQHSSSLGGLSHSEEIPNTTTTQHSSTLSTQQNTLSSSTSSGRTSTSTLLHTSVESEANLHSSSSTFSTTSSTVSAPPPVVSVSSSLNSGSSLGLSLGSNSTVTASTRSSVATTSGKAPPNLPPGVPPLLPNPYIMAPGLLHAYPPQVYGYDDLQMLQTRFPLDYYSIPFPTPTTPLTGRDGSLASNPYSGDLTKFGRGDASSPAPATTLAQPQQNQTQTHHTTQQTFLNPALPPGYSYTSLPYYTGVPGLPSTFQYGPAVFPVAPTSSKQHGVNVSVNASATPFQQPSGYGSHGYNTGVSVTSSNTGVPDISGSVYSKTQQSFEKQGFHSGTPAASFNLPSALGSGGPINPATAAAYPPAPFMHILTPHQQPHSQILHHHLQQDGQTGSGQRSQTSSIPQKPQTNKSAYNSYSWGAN
Sequence of UniProt Q7Z392 (Q7Z392 whole entry, looked up): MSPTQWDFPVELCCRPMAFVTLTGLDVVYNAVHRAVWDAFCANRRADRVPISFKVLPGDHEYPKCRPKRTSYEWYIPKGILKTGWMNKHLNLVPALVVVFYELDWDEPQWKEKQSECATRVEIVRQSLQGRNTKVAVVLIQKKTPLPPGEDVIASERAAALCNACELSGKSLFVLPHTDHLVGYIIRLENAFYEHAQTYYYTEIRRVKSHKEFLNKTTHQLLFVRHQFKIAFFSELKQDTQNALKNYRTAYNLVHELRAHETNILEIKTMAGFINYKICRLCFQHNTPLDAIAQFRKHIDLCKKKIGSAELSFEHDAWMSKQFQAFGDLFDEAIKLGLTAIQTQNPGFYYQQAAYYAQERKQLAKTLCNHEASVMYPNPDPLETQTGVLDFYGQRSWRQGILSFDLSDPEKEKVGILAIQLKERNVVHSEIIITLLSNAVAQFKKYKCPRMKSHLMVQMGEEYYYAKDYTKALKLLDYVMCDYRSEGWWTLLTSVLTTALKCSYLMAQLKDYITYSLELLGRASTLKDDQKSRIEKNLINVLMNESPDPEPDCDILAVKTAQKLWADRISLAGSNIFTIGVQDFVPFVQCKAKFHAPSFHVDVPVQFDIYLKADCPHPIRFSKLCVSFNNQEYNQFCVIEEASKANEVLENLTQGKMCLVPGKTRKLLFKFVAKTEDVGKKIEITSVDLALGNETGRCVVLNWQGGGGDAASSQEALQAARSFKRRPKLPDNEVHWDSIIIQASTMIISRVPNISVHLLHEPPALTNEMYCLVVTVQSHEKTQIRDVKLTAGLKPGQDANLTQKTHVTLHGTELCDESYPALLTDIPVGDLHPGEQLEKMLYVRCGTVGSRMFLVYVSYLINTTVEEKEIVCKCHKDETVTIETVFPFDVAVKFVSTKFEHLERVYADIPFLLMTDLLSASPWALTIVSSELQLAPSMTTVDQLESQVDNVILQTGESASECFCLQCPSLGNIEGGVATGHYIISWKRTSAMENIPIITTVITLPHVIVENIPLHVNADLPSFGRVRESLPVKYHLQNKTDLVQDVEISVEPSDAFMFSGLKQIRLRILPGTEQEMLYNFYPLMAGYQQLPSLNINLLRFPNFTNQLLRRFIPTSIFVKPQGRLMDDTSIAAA
Sequence of UniProt Q9H4A3 (Q9H4A3 whole entry, looked up): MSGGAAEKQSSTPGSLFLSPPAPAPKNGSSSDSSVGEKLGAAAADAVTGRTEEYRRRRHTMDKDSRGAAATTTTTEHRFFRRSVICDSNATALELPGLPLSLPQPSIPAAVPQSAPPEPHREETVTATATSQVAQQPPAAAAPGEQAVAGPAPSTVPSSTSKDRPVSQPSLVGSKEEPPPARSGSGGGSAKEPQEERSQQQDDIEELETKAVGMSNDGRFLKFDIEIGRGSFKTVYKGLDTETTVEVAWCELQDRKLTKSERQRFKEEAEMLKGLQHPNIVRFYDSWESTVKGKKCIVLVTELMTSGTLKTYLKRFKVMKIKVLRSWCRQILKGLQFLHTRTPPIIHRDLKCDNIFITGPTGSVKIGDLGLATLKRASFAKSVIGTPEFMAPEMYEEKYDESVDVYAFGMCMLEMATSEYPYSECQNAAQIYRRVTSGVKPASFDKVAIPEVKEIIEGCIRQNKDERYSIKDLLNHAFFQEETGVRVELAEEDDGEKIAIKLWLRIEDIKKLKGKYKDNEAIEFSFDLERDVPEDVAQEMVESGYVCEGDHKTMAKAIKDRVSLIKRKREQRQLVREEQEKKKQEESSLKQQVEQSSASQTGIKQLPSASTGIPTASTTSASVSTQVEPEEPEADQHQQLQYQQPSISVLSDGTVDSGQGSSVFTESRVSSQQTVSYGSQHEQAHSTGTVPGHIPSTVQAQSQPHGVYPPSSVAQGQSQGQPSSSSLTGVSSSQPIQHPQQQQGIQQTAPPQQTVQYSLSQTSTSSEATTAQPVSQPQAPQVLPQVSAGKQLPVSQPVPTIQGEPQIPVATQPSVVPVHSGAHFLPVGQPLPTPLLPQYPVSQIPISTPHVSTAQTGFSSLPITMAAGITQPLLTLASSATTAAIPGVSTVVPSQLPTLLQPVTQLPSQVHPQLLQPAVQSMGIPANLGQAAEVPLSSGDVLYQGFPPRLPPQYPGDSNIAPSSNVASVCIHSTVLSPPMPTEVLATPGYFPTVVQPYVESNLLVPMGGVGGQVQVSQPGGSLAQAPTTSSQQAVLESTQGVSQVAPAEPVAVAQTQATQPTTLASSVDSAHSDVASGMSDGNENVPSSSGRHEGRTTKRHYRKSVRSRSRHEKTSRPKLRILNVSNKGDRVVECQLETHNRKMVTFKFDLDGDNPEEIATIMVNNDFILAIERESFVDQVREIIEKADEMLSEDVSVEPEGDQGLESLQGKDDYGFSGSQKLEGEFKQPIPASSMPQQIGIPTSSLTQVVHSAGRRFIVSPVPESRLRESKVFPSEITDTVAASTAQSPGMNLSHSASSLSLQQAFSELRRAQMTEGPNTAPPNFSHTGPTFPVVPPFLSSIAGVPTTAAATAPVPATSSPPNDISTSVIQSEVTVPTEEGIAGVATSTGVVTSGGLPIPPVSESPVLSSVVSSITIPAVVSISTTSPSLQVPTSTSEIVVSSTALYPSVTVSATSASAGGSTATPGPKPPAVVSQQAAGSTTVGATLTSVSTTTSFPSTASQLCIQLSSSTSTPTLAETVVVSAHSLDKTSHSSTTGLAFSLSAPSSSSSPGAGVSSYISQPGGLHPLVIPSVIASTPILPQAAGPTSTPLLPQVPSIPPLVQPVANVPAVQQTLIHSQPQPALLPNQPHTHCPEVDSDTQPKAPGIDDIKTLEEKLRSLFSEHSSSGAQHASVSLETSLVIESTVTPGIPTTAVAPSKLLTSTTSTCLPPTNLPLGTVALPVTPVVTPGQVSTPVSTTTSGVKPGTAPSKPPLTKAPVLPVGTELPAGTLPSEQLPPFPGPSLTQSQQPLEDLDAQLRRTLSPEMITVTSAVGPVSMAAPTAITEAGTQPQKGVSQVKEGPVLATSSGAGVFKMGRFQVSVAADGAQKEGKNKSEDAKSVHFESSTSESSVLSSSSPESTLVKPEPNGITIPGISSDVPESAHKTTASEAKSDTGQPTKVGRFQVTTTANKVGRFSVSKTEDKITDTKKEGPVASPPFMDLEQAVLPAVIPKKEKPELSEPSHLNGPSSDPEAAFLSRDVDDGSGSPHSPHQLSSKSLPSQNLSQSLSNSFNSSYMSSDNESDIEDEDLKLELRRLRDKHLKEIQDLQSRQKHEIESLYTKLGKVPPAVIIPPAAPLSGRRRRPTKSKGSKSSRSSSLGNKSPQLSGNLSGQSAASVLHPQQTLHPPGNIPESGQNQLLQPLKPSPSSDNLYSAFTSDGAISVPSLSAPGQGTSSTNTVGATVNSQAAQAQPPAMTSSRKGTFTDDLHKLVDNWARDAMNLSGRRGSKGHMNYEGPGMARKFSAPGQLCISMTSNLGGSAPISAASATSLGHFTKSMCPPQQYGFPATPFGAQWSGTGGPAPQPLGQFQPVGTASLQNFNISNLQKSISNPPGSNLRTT
Sequence of UniProt Q8N4H5 (Q8N4H5 whole entry, looked up): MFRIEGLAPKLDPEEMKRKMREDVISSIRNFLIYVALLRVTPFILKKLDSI
Sequence of UniProt Q01081 (Q01081 whole entry, looked up): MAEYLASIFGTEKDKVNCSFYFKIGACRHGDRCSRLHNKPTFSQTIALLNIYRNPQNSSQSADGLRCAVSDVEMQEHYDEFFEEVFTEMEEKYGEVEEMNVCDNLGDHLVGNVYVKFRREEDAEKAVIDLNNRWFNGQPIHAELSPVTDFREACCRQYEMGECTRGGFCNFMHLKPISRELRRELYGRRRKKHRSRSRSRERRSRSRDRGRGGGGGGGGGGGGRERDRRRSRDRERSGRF
Sequence of UniProt Q99757 (Q99757 whole entry, looked up): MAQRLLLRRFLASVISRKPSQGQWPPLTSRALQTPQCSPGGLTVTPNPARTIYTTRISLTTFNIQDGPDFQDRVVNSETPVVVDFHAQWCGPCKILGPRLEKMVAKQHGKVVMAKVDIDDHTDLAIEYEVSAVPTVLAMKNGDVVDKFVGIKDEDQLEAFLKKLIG

| Target | log2 fold change |
| --- | --- |
| WDHD1 (UniProt O75717) | 0.071 (inactive) |
| TOMM5 isoform 2 (UniProt Q8N4H5) | 0.538 (active) |
| WDR41 (UniProt Q9HAD4) | 0.061 (inactive) |
| XPO5 (UniProt Q9HAV4) | 0.073 (inactive) |
| VARS2, A0A0G2JL52 | 0.011 (inactive) |
| WNK1 isoform 7 (UniProt Q9H4A3) | 0.013 (inactive) |
| TRIM28 (UniProt Q13263) | 0.077 (inactive) |
| WRB (UniProt O00258) | -0.059 (inactive) |
| UBR2 (UniProt Q8IWV8) | 0.196 (inactive) |
| UBE2S (UniProt Q16763) | 0.195 (inactive) |
| VPS13B (UniProt Q7Z7G8) | 0.019 (inactive) |
| TRMT10C (UniProt Q7L0Y3) | 0.046 (inactive) |
| XPNPEP3 (UniProt Q9NQH7) | 0.075 (inactive) |
| TMEM189-UBE2V1 (UniProt I3L0A0) | -0.023 (inactive) |
| USP15 (UniProt Q9Y4E8) | 0.03 (inactive) |
| VWA8 (UniProt A3KMH1) | -0.005 (inactive) |
| TUBAL3 (UniProt A6NHL2) | -0.11 (inactive) |
| XPO1 (UniProt O14980) | 0.023 (inactive) |

| Target | log2 fold change |
| --- | --- |
| U2AF2 (UniProt P26368) | -0.024 (inactive) |
| WDR47 (UniProt O94967) | -0.037 (inactive) |
| U2AF1 isoform 2 (UniProt Q01081) | -0.02 (inactive) |
| XPNPEP1 isoform 3 (UniProt Q9NQW7) | -0.024 (inactive) |
| UBA1 (UniProt P22314) | 0.044 (inactive) |
| WDR4 (UniProt P57081) | 0.074 (inactive) |
| VPS35L (UniProt Q7Z3J2) | 0.003 (inactive) |
| UBA6 | 0.029 (inactive) |
| UQCR10 (UniProt Q9UDW1) | 0.005 (inactive) |
| TRAPPC11 (UniProt Q7Z392) | 0.016 (inactive) |
| TXN2 (UniProt Q99757) | 0.082 (inactive) |
| UBAP2L isoform 1 (UniProt Q14157) | -0.005 (inactive) |
| TMEM208 (UniProt Q9BTX3) | -0.03 (inactive) |
| UBAP2L isoform 5 (UniProt Q14157) | -0.018 (inactive) |
| TXNIP (UniProt Q9H3M7) | 0.054 (inactive) |
| VRK2 (UniProt Q86Y07) | 0.021 (inactive) |
| WDR61 (UniProt Q9GZS3) | -0.029 (inactive) |
| USP48 isoform 8 (UniProt Q86UV5) | -0.058 (inactive) |

The targets below were run with CCn1c(C(=O)N(C2CC2)C2CC2)cc2c3c(ncn3C)c(Nc3cc(C)n(C)n3)nc21 in the same assay as above.
Method in brief: as §1

| Target | log2 fold change |
| --- | --- |
| WDHD1 (UniProt O75717) | -0.018 (inactive) |
| TOMM5 isoform 2 (UniProt Q8N4H5) | 0.05 (inactive) |
| WDR41 (UniProt Q9HAD4) | -0.026 (inactive) |
| XPO5 (UniProt Q9HAV4) | 0.01 (inactive) |
| VARS2, A0A0G2JL52 | 0.006 (inactive) |
| WNK1 isoform 7 (UniProt Q9H4A3) | -0.012 (inactive) |
| TRIM28 (UniProt Q13263) | -0.004 (inactive) |
| WRB (UniProt O00258) | -0.021 (inactive) |
| UBR2 (UniProt Q8IWV8) | -0.026 (inactive) |
| UBE2S (UniProt Q16763) | -0.009 (inactive) |
| VPS13B (UniProt Q7Z7G8) | -0.016 (inactive) |
| TRMT10C (UniProt Q7L0Y3) | -0.064 (inactive) |
| XPNPEP3 (UniProt Q9NQH7) | 0.01 (inactive) |
| TMEM189-UBE2V1 (UniProt I3L0A0) | -0.003 (inactive) |
| USP15 (UniProt Q9Y4E8) | -0.032 (inactive) |
| VWA8 (UniProt A3KMH1) | 0.002 (inactive) |
| TUBAL3 (UniProt A6NHL2) | -0.023 (inactive) |
| XPO1 (UniProt O14980) | -0.049 (inactive) |

| Target | log2 fold change |
| --- | --- |
| U2AF2 (UniProt P26368) | 0.029 (inactive) |
| WDR47 (UniProt O94967) | -0.047 (inactive) |
| U2AF1 isoform 2 (UniProt Q01081) | 0.015 (inactive) |
| XPNPEP1 isoform 3 (UniProt Q9NQW7) | 0 (inactive) |
| UBA1 (UniProt P22314) | -0.098 (inactive) |
| WDR4 (UniProt P57081) | -0.03 (inactive) |
| VPS35L (UniProt Q7Z3J2) | -0.014 (inactive) |
| UBA6 | -0.008 (inactive) |
| UQCR10 (UniProt Q9UDW1) | 0.088 (inactive) |
| TRAPPC11 (UniProt Q7Z392) | -0.049 (inactive) |
| TXN2 (UniProt Q99757) | -0.038 (inactive) |
| UBAP2L isoform 1 (UniProt Q14157) | 0.059 (inactive) |
| TMEM208 (UniProt Q9BTX3) | -0.046 (inactive) |
| UBAP2L isoform 5 (UniProt Q14157) | 0.019 (inactive) |
| TXNIP (UniProt Q9H3M7) | 0.212 (inactive) |
| VRK2 (UniProt Q86Y07) | -0.072 (inactive) |
| WDR61 (UniProt Q9GZS3) | 0.011 (inactive) |
| USP48 isoform 8 (UniProt Q86UV5) | -0.03 (inactive) |
